The results in this text go back to PubChem BioAssay.

“And” between values parts separate entries of the source, which are not always exact repeats. Equal values may be shown once. The source made the active and inactive calls.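 How the source made its calls, unless noted: active means z-score of at least 1.8 in each of two replicates, scored against plate mean and spread of sample wells; inactive means the rest.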

Experiment [1] in a line: stimulators of nuclear beta-catenin in C2C12, primary screen, imaging, WNT3A-conditioned medium, mouse C2C12, NPC library (AID 1117326; in the data active means nuclear beta-catenin stimulation mostly above about 4.2%, no sharp cut-off; inactive means mostly below about 10%). The following applies: stronger effect = higher value.
The nature of experiment [2]: stimulators of insulin release from INS-1E, primary screen, cell-based, 5 mM glucose, NPC library (AID 1117329;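 active means compound raises insulin release from rat beta cells at 5 mM glucose, no numeric limit stated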). As to conditions: rat INS-1E insulin secretion, at 10 µM, stronger effect = higher value.
The nature of experiment [3]: growth inhibition of GSK3B-pretreated HCT116 cells – cell-based, CellTiter-Glo, 0.2 to 20 µM (AID 1117336;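 active means compounds lowering colon cancer cell viability after pretreatment blocking the GSK3B kinase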). As to conditions: HCT116 viability after GSK3B inhibitor, at 20 µM, stronger effect = higher value. A general note: In ATP-based viability assays light output follows the ATP content of the culture.
A short description of experiment [4]: inhibition of endothelial tube formation, primary screen, imaging, VEGF stimulated, CD31 staining, tube area, NPC library (AID 1117340;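 active means compound that reduces growth-factor-driven endothelial tube area in a mixed cell culture, no cutoff stated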). As to conditions: VEGF-stimulated ADSC/ECFC co-culture, at 10 µM, stronger effect = higher value.
A short description of experiment [5]: glucagon-like peptide 1 release enhancers, primary assay, NCI-H716 cell line, NPC library (AID 1117341;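 active means compound raises GLP1 secretion from the human gut endocrine cells, with no numeric limit stated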). As to conditions: NCI-H716 cells, at 10 µM, stronger effect = higher value.
Experiment [6] in a line: HCT116 colon cancer cell growth inhibition, primary screen, CellTiter-Glo luminescence, NPC library (AID 1117342;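 active means compounds that lower survival of HCT116 colon cancer cells in the luminescence readout, no numeric limit stated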). The following applies: at 20 µM (top of the series).
Experiment [7] is described as follows: CellTiter-Glo luminescent readout of SW480 viability loss, NPC library primary (AID 1117343;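 active means compounds that lower viability of the colon cancer cells in the luminescence readout, with no numeric limit stated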). The following applies: CellTiter-Glo luminescence; at 20 µM (top of the series).
The nature of experiment [8]: decreased DLD-1 cellular survival, CellTiter-Glo luminescent readout, NPC compound collection, primary HTS (AID 1117346;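 active means compounds that lower survival of DLD-1 colon cancer cells in the luminescence readout, no cutoff given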). The following applies: DLD-1 viability, CellTiter-Glo luminescence; at 20 µM (top of the series).
Experiment [9] is described as follows: differential killing of epithelial or mesenchymal cells, primary screen, imaging, PC-3E GFP, TEM4-18 mCherry, co-culture (AID 1345086;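 active means compounds killing one labelled cell type while sparing the other, by normalised counts and ratio limits, not self-fluorescent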;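 on all read-outs here: cells exposed to compound for 72 h before imaging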;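 on red/green cell ratio (normalised): normalised mesenchymal count divided by normalised epithelial count so high means epithelial killing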). The following applies: imaging cell counts, at 1 µM; for red/green cell ratio (normalised): actives lie on both sides.
A short description of experiment [10]: survival rescue of mitochondrial mutant cells in low glucose, primary screen, MELAS cybrids, Rieske KO mouse fibroblasts, CellTiter-Glo (AID 1508586;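 active means mean z-score across replicates of 1.96 or higher in either the MELAS or the Rieske mutant cell line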;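 further: z relative to plate mean and SD of compound and empty wells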).
In experiment [11] the target is NAD(+) hydrolase SARM1 (Homo sapiens) (UniProt Q6SZW1). Description: SARM1 TIR NADase inhibitors, cell lysate, NAD-Glo luminescence (AID 1508614;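 active means compound whose remaining NAD level is above about 45 nM, limit read from the data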). The following applies: SAM-TIR HEK293T lysate NADase, at 1 µM, stronger effect = higher value.
Chain of NAD(+) hydrolase SARM1 (Homo sapiens) (Q6SZW1 whole entry, looked up): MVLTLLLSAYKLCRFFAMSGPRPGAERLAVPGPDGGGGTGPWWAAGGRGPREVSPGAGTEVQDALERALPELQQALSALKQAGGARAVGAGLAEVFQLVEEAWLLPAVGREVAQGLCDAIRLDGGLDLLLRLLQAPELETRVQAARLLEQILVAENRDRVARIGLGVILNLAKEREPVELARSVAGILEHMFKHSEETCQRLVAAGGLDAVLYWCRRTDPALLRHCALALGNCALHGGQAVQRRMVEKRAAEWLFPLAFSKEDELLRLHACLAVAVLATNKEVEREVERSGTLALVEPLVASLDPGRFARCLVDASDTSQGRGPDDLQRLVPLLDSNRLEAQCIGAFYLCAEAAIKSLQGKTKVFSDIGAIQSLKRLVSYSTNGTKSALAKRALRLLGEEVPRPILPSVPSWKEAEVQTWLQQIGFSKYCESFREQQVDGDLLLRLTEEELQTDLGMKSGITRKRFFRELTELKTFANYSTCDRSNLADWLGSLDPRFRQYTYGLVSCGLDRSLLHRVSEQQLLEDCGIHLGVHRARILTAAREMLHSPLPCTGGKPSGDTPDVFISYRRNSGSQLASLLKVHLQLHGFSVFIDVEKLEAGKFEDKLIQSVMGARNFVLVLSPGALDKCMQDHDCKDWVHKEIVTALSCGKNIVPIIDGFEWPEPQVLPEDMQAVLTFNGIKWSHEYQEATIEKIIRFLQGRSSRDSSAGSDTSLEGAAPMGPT
A short description of experiment [12]: viability rescue of complex I mutant cybrids, primary screen, cell-based, galactose medium, ATP luminescence (AID 1645843).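 Further: positive z means more ATP and so rescue of galactose-driven cybrid death.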 As to conditions: complex I mutant cybrid cells, 72 h, stronger effect = higher value.
Experiment [13] relates to Aerobactin synthetase IucA (Klebsiella pneumoniae hvKP1). Kind of experiment: Biochemical IucA enzyme inhibition primary screen of the Spectrum library (AID 1346200; call rule not given here;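 further: 100% = wells without compound and 0% = wells lacking enzyme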). As to conditions: malachite green pyrophosphate, A620, at 8 µM, stronger effect = lower value.
A short description of experiment [14]: sensitizers of A549 cells to miR-34 induction, primary screen, imaging, A549 dox-inducible miR-34, nuclei and caspase counts (AID 1347080;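 active means compounds whose cell count with miR-34 switched on is under 0.7 times the count with it off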). As to conditions: A549 miR-34 inducible, Hoechst nuclei count, 48 h.
Experiment [15] can be described thus: liver-stage malaria parasite growth inhibition, primary screen, cell-based, HepG2, luciferase luminescence, HepG2 viability (AID 624349; in the data active means parasite load remaining mostly below about 12%, no sharp cut-off; inactive means mostly above about 10%;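 further: 100% = mean of DMSO negative control wells on the same plate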). As to conditions: P. berghei liver stage in HepG2, luciferase luminescence, concentration not given here; parasite load remaining: stronger effect = lower value; viability: measured here: HepG2 viability without parasites.
Experiment [16] addresses Mitogen-activated protein kinase 7 (Homo sapiens) (UniProt Q13164). Description: ERK5 transactivation activators in reporter cells, primary screen, cell-based, HTS (AID 1508626;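 active means luciferase signal above three times the same-plate solvent-only control wells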;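 further: luciferase driven by Gal4-ERK5 fusion binding five Gal4 sites before minimal TATA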). As to conditions: HeLa Gal4-ERK5 transactivation, 18 h, at 5 µM, stronger effect = higher value.
The mark [17] stands for this setting: measured here: epithelial PC-3E GFP cell survival.
Setting [18] is: measured here: mesenchymal TEM4-18 mCherry cell survival.
[19] abbreviates: MELAS cybrid survival, CellTiter-Glo 48 h, stronger effect = higher value.
Where [20] appears, read: Rieske KO mouse fibroblast survival, CellTiter-Glo 72 h.
Setting [21] is: measured here: total cells without miR-34 induction.
[22] abbreviates: measured here: relative caspase fold change +Dox/-Dox.
The mark [23] stands for this setting: measured here: total cells with miR-34 induction, stronger effect = lower value.

Chain of Mitogen-activated protein kinase 7 (Homo sapiens) (Q13164 whole entry, looked up, the tested form may be a part): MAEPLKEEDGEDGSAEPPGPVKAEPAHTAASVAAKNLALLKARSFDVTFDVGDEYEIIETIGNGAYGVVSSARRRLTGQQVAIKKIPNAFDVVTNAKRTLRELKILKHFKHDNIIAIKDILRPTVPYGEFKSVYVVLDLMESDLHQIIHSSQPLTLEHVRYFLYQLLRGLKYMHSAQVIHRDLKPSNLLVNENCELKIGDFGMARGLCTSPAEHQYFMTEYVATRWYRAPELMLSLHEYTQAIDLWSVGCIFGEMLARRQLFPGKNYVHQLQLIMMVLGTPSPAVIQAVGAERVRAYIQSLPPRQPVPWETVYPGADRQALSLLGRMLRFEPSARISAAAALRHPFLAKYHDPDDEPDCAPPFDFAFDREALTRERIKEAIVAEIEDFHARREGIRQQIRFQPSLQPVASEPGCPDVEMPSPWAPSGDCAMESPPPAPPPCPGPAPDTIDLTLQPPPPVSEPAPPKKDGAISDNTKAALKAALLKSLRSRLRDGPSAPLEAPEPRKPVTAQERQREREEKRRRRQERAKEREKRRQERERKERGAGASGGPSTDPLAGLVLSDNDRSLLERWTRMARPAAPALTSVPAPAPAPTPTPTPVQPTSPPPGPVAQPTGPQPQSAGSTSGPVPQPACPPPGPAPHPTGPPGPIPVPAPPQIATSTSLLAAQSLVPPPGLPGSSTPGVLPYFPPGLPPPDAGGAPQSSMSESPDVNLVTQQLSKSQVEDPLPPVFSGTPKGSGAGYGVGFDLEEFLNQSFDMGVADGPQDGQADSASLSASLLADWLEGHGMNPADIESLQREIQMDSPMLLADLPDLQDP

For `CC[C@@H](CO)NC(=O)[C@@H]1C=C2c3cccc4c3c(cn4C)C[C@H]2N(C)C1`, the nuclear beta-catenin stimulation in experiment [1] (at 10 µM) is 3.3% (inactive); in [1] (stimulation, at 2 µM), 1.1%. Also, in [2], the insulin secretion stimulation is 2.6% (inactive). Further, the viability decrease in experiment [3] is 1% (inactive). For the same compound, the tube area decrease in [4] is -1.8% (inactive). In addition, in experiment [5], the GLP1 secretion stimulation was 0.1% (inactive). Besides, in [6], the inhibition of viability was 9.4% (inactive). The values for the viability decrease (inhibition) in experiment [7] and in experiment [8] were 16% (inactive) and 5.6% (inactive), respectively. For the same compound, in experiment [9], the red/green cell ratio (normalised) was 0.99 (inactive). For the same compound, the normalised cell number in [9] (setting [17]) was determined as 0.96; in experiment [9] (setting [18]), 0.95. In addition, the z-score in [10] (setting [19]) was -0.563 (inactive); in experiment [10] (setting [20]), -1.27; in experiment [12], 0.19 (inactive) and -0.69 (inactive) and -0.15 (inactive). Moreover, in [11], the remaining NAD is 10 nM (inactive).
In the case of `NN=C(N)N`, the nuclear beta-catenin stimulation in experiment [1] (at 10 µM) is 0.8% (inactive); in experiment [1] (stimulation, at 2 µM), 6.5%. Moreover, in experiment [2], the insulin secretion stimulation is 1.9% (inactive). The viability decrease in [3] is -34.7% (inactive). For the same compound, the tube area decrease in [4] was -0.5% (inactive). Moreover, the GLP1 secretion stimulation in experiment [5] was -3.5% (inactive). Also, in [6], the inhibition of viability is 0.63% (inactive). Moreover, the viability decrease (inhibition) is 20.2% (inactive) in experiment [7] and -6% (inactive) in experiment [8]. Also, in experiment [9] (counts scaled to control wells, 1 = unselective), the red/green cell ratio (normalised) is 0.96 (inactive) and 0.91 (inactive). Besides, the normalised cell number was 1.02 and 1.25 in [9] (setting [17]); 0.98 and 1.14 in experiment [9] (setting [18]). For the same compound, the activity remaining in experiment [13] was 107% (inactive). Moreover, in experiment [14] (setting [21]), the cell count is 10500 and 9550 and 9270. For the same compound, the remaining NAD in experiment [11] was 10 nM (inactive). For the same compound, the z-score in [12] was 0.575 (inactive) and 0.155 (inactive) and 0.34 (inactive).
As for `O=P1(NCCCl)OCCCN1CCCl` (configuration not stated), the parasite load remaining in experiment [15] was 91% (inactive) and 76.7% (inactive) and 18.8% (inactive). Also, the viability in experiment [15] was 94% and 95.7% and 66%. The nuclear beta-catenin stimulation in experiment [1] (at 10 µM) was 1.1% (inactive); in experiment [1] (stimulation, at 2 µM), 0.8%. Also, the insulin secretion stimulation in experiment [2] is 2.9% (inactive). Moreover, the viability decrease in [3] is -25.5% (inactive). For the same compound, the tube area decrease in [4] was 9.8% (inactive). In experiment [5], the GLP1 secretion stimulation was -0.1% (inactive). In addition, the inhibition of viability in experiment [6] is 7.23% (inactive). The viability decrease (inhibition) in experiment [7] is -16.8% (inactive); in experiment [8], -5.2% (inactive). Also, in [9], the red/green cell ratio (normalised) is 1.03 (inactive). Also, the normalised cell number turned out to be 1.08 in experiment [9] (setting [17]) and 1.11 in experiment [9] (setting [18]). Moreover, the activity remaining in experiment [13] was 114% (inactive). For the same compound, the z-score in experiment [10] (setting [19]) was -0.402 (inactive) and 0.719 (inactive) and 0.667 (inactive); in experiment [10] (setting [20]), -0.0632 and -0.341 and -0.186; in experiment [12], 0.08 (inactive). Also, the remaining NAD in experiment [11] was 10 nM (inactive). In addition, the luciferase signal in experiment [16] is 44 AU (inactive).
As for `Oc1cc(Cl)ccc1Oc1ccc(Cl)cc1Cl`, in experiment [15], the parasite load remaining was -1.97% (inactive) and 16.2% (inactive). For the same compound, the viability in [15] was 75.8% and 88.8%. Besides, the nuclear beta-catenin stimulation is 1.1% (inactive) in experiment [1] (at 10 µM) and 0.7% in [1] (stimulation, at 2 µM). Further, the insulin secretion stimulation in [2] is 1.4% (inactive). Also, in [3], the viability decrease was 48.8% (inactive). Also, the tube area decrease in experiment [4] was 104% (active). The GLP1 secretion stimulation in experiment [5] was 26.8% (active). In addition, the inhibition of viability in [6] is 95% (active). Besides, the viability decrease (inhibition) was 112% (active) in experiment [7] and 51.4% (active) in experiment [8]. In addition, the red/green cell ratio (normalised) in experiment [9] is 0.82 (inactive). For the same compound, the normalised cell number in experiment [9] (setting [17]) amounted to 1.03; in experiment [9] (setting [18]) it was 0.84. Moreover, the activity remaining in experiment [13] is 106% (inactive). The fold change in [14] (stronger effect = lower value) was 1.03 (inactive) and 0.888 (inactive); in experiment [14] (setting [22]), 2.38 and 7.01. The cell count was 7170 and 12100 in [14] (setting [23]); 6950 and 13600 in experiment [14] (setting [21]). The z-score in experiment [10] (setting [19]) is -0.777 (inactive); in experiment [10] (setting [20]), -0.145; in [12], -1.48 (inactive). Further, the remaining NAD in experiment [11] is 10 nM (inactive). For the same compound, the luciferase signal in experiment [16] is 48 AU (inactive).
For `NC1=NC(=O)C(c2ccccc2)O1` (configuration not stated), the parasite load remaining in [15] is 109% (inactive). This compound displayed a viability in experiment [15] of 79.6%. Moreover, the nuclear beta-catenin stimulation in experiment [1] (at 10 µM) is 1% (inactive); in [1] (stimulation, at 2 µM), 0.5%. Also, the insulin secretion stimulation in experiment [2] was -0.9% (inactive). Moreover, the viability decrease in [3] was -2.4% (inactive). The tube area decrease in experiment [4] was 1.1% (inactive). Besides, in experiment [5], the GLP1 secretion stimulation was 3.5% (inactive). The inhibition of viability in experiment [6] is -21.1% (inactive). The viability decrease (inhibition) is 36.7% (inactive) in experiment [7] and -5.1% (inactive) in experiment [8]. In addition, the figures for the fold change in [14] (stronger effect = lower value) and in experiment [14] (setting [22]) were 0.967 (inactive) and 2.22, respectively. Moreover, the cell count turned out to be 9620 in [14] (setting [23]) and 9950 in experiment [14] (setting [21]). In addition, the z-score in experiment [12] is 0.395 (inactive).

By viability is commonly meant a per cent measure of how many cells are alive, often set against a control.
